We go through six molecules from PubChem BioAssay (NCI).

This is part of a sample that, as a whole, favours compounds with a hit. Of some 83,000 tested, about 20% had one in any assay.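 The test compound was applied at a single concentration to cells in 96-well plates for 48 hours, and percent growth was recorded.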 A number with no mark means an inactive call. The source made the active and inactive calls. How the source made its calls: active means growth percent below 10; inactive means the rest.

This test has as its system MDA-MB-468 breast. Kind of test: NCI-60 one-dose screen, 48 h (100 = growth as untreated, 0 = no growth, -100 = all killed). The following applies: 10 µM unless noted.
On to `COc1ccc(-c2cnc3ccnn3c2-c2cc(OC)c(OC)c(OC)c2)cc1`, for which the growth was 2.83% (active).
For `CCOC(=O)n1ccn(C)c1=S` the value was 103%; for `Cc1cc(NCCCCNc2ccnc3cc(Cl)ccc23)nc(Nc2ccc(C(=O)N3CCCC3)cc2)n1`, -26.6% (active).
On to `COc1ccc2nc(C)cc(Nc3ccc(Cl)cc3)c2c1`, for which the growth is 87.2%.
Under `C#CCNC(=O)[C@H](CC)[C@H]1CC[C@H](C)[C@H]([C@@H](C)[C@H](O)[C@H](C)C(=O)[C@H](CC)C2O[C@]3(C=CC(=O)[C@]4(CC[C@@](C)([C@H]5CC[C@](O)(CC)[C@H](C)O5)O4)O3)[C@H](C)C[C@@H]2C)O1` (stereo partly specified) stands 9.34% (active).
For `CC(C)C[C@H](NC(=O)Cn1cccc(CNC(=O)c2ccccc2)c1=O)B(O)O` the value was -19.5% (active).
